Sampled rows, rich in hits. Any-hit rate of the full collection: about 3.2%.
Mtb betalactam – beta-lactam sensitization of Mtb H37Rv, H37Rv; M. tuberculosis H37Rv growth with meropenem, percent inhibition; inhibition, % at 25 µM; 330,000 compounds, 0.27% hits; AID 434955, 2010; call rule not given here;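 note: growth measured after seven days incubation then overnight dye step; 0% = bacteria only wells and 100% = bacteria with antibiotic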
Mtb UGM inh – M. tuberculosis UGM enzyme inhibitors, primary screen, biochemical, fluorescence polarization, single point | 320,000 compounds, 0.06% hits | inhibition, % at 10 µM | purified UGM, fluorescence polarization probe displacement; in the data active = inhibition above about 10%, passing the limit was not always enough
Mtb FBA inh – Mtb FBA enzyme inhibitors, primary screen, biochemical, fluorescence, strain H37Rv | AID 588726, 2011 | Fructose-bisphosphate aldolase (Mycobacterium tuberculosis (strain ATCC 25618 / H37Rv)), … | inhibition, % at 1 µM | 360,000 compounds, 2.3% hits | purified M. tuberculosis FBA, fluorescence read-out; in the data active = inhibition above about 27%;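 note: 0% = vehicle and 100% = reference inhibitor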
Rv3671c inh – Rv3671c serine protease inhibitors, primary screen, biochemical, fluorescence polarization, M. tuberculosis H37Rv. P9WHR9. 320,000 compounds, 0.048% hits. inhibition, % at 5.96 µM. AID 2606, 2010; in the data active = inhibition above about 38%;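 note: extracellular domain of Rv3671c used as enzyme; 0% = enzyme with DMSO and 100% = no enzyme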
Target sequence (P9WHR9 whole entry, looked up, the tested form may be a part): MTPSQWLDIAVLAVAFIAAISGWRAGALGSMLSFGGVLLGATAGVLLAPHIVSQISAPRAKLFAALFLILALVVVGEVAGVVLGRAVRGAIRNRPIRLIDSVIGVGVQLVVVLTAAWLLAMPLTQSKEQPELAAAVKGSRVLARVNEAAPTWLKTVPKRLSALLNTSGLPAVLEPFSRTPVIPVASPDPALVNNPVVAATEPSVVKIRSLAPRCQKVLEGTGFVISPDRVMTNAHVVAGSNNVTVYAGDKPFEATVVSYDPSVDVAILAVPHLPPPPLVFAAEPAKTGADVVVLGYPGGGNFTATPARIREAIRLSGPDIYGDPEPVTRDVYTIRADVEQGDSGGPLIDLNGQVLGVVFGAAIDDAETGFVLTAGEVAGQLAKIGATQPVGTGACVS
GDH-TPI inh – GDH-TPI coupling enzyme inhibitors, primary screen, artefact control for M. tuberculosis FBA inhibitor project, biochemical, absorbance, full deck. GDH-TPI coupled enzyme counterscreen, NADH absorbance. AID 588335, 2011. 360,000 compounds, 1.2% hits. inhibition, % at 4.8 µM; in the data active = inhibition above about 30%;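 note: 0% = DMSO wells and 100% = wells lacking the enzyme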
SSB-PriA inh – inhibitors of Klebsiella pneumoniae PriA binding to SSB C-terminal tail, primary screen, biochemical, AlphaScreen. AlphaScreen SSBct-PriA binding, biotinylated peptide. 430,000 compounds, 0.6% hits. inhibition, % at 33 µM. PriA–SSB C-terminal tail interaction (Klebsiella pneumoniae); in the data active = inhibition mostly above about 37%, no sharp cut-off; inactive = mostly below about 20%;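 note: plate controls were negative control peptide for no effect and reference peptide for full effect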
Numbers without * were called inactive.

What do the screens show for `CN(C)c1ccc(/C=N/n2c(COc3ccccc3)n[nH]c2=S)cc1`?
Mtb betalactam: 2; Mtb FBA inh: 0; Rv3671c inh: 8; GDH-TPI inh: 35*

Results for Cc1c(C(=O)Nc2ccc(Br)cc2)cnc2nc(-c3ccncc3)nn12 ?
SSB-PriA inh: -11

Results for O=C(Nc1sccc1-c1nc2ccccc2s1)c1ccc(F)c(F)c1 ?
SSB-PriA inh: -1

Results for COc1cccc(C(=O)Oc2ccccc2/C=C\C(=O)c2cc3ccccc3o2)c1 ?
Mtb FBA inh: -1; GDH-TPI inh: 31*; SSB-PriA inh: 6

What do the screens show for `C[C@H](NC(=O)c1nnn(Cc2ccccc2)c1-n1cccc1)c1ccccn1`?
SSB-PriA inh: -16

Results for Cc1noc(/C=C/N(C)C)c1S(=O)(=O)N1CCCC(C(=O)Nc2ccccc2F)C1 (stereo not given) ?
Mtb betalactam: 2; Mtb UGM inh: 0; Mtb FBA inh: 0; Rv3671c inh: -41; GDH-TPI inh: 47*; SSB-PriA inh: -1

How did CC1(C)CC(=O)C(C=Nc2ccc3[nH]ncc3c2)=C(O)C1 do in these assays?
Mtb betalactam: 8; Mtb UGM inh: -1; Mtb FBA inh: 7; Rv3671c inh: -4; GDH-TPI inh: 36*; SSB-PriA inh: -3

How did O=C(O)/C=C/c1ccc(S(=O)(=O)Nc2ccccc2C(=O)Nc2ccc(F)cc2)cc1 do in these assays?
Mtb betalactam: 0; Mtb UGM inh: 2; Mtb FBA inh: -2; Rv3671c inh: -1; GDH-TPI inh: 15; SSB-PriA inh: -14

How did CC(C)N(C(=O)Nc1ccc2nccnc2c1)C(C)C do in these assays?
Mtb betalactam: -6; Mtb UGM inh: 2; Mtb FBA inh: 12; Rv3671c inh: -4; GDH-TPI inh: 1; SSB-PriA inh: 79*

How did COc1ccc(-c2cn3c(C(=O)NCCc4ccc(S(N)(=O)=O)cc4)csc3n2)cc1 do in these assays?
SSB-PriA inh: -2

What do the screens show for `CCOC(=O)c1sc(-c2cccs2)nc1C`?
Mtb betalactam: -13; Mtb UGM inh: -2; Mtb FBA inh: 12; Rv3671c inh: 1; GDH-TPI inh: 17; SSB-PriA inh: -46

Results for CSc1cnc2c(=O)n(C)c(=O)[nH]c2n1 ?
Mtb betalactam: 2; Mtb UGM inh: 1; Mtb FBA inh: 130*; Rv3671c inh: 18; GDH-TPI inh: 23; SSB-PriA inh: -1

How did Cn1cc(C(=O)N/N=C/c2cccs2)c2ccccc21 do in these assays?
Mtb betalactam: 1; Mtb UGM inh: -1; Mtb FBA inh: -1; Rv3671c inh: -6; GDH-TPI inh: 43*

Results for COc1ccc(CNc2oc(COc3ccc(Cl)cc3)nc2C#N)cc1 ?
Mtb betalactam: 78; Mtb UGM inh: -2; Mtb FBA inh: -2; Rv3671c inh: -5; GDH-TPI inh: -1; SSB-PriA inh: 1

How did O=C(CSc1cccc2cccnc12)Nc1ccccc1 do in these assays?
SSB-PriA inh: 44

Results for CSc1cccc(NC(=O)CSc2ncc(S(=O)(=O)c3cccs3)c(N)n2)c1 ?
SSB-PriA inh: -8

How did COc1ccc(/C=N/NC(=O)c2ccc(C)nc2)cc1O do in these assays?
Mtb betalactam: 3; Mtb UGM inh: 2; Mtb FBA inh: 1; Rv3671c inh: 3; GDH-TPI inh: 33*

Results for Cc1cccc2c1-c1sc(C(=O)Nc3cccc([N+](=O)[O-])c3C)cc1CO2 ?
Mtb betalactam: -10; Mtb UGM inh: 2; Mtb FBA inh: 7; Rv3671c inh: -8; GDH-TPI inh: 14; SSB-PriA inh: -11

Results for CC(NC(=O)/C=C/c1ccc2c(c1)OCO2)c1ccccc1 (stereo not given) ?
SSB-PriA inh: 0

Results for CCCCCCCCn1c(NS(=O)(=O)c2ccc(C)cc2)c(S(=O)(=O)c2ccc(C)cc2)c2nc3ccccc3nc21 ?
SSB-PriA inh: 54*

How did N#C/C(=C\c1ccc(-c2ccccc2[N+](=O)[O-])o1)C(N)=O do in these assays?
Mtb betalactam: -8; Mtb UGM inh: 2; Mtb FBA inh: -4; Rv3671c inh: 11; GDH-TPI inh: 41*; SSB-PriA inh: 3

What do the screens show for `CCN1CCN(Cc2ccc(NC(=O)c3cc(NC(=O)c4cc5cccc(OC)c5o4)cc(OC)c3)cc2C(F)(F)F)CC1`?
Mtb betalactam: 100; Mtb UGM inh: 0; Mtb FBA inh: 2; Rv3671c inh: -72; GDH-TPI inh: 0; SSB-PriA inh: 73*

Results for COc1ccc(NC(=O)c2ccc(-c3ccc(C(C)=O)cc3)o2)cn1 ?
Mtb betalactam: 6; Mtb UGM inh: 3; Mtb FBA inh: 19; Rv3671c inh: -8; GDH-TPI inh: 32*; SSB-PriA inh: 3

What do the screens show for `CSc1nnc(-c2cccn(Cc3ccccc3)c2=O)o1`?
Mtb betalactam: 0; Mtb UGM inh: -4; Mtb FBA inh: 131*; Rv3671c inh: -6; GDH-TPI inh: 4; SSB-PriA inh: 0

Results for Cc1nccn1CC1CCN(C(=O)Cc2ccccc2)CC1 ?
SSB-PriA inh: -1

How did Cc1ccsc1/C=N/NC(=O)c1nnn(-c2nonc2N)c1-c1ccccc1 do in these assays?
Mtb betalactam: 6; Mtb UGM inh: -2; Mtb FBA inh: -1; Rv3671c inh: 3; GDH-TPI inh: 38*

Results for O=C1NC(=O)/C(=C/c2cccc(O)c2)N1 ?
Mtb betalactam: 9; Mtb UGM inh: 1; Mtb FBA inh: -2; Rv3671c inh: 2; GDH-TPI inh: 7; SSB-PriA inh: 1

What do the screens show for `O=Cc1ccc2ccc3cccnc3c2n1`?
Mtb betalactam: 99; Mtb UGM inh: 0; Mtb FBA inh: 0; Rv3671c inh: -1; GDH-TPI inh: -10; SSB-PriA inh: 81*

How did CC(=O)Nc1cccc(NC(=O)CSc2ccc(-c3ccccn3)nn2)c1 do in these assays?
Mtb betalactam: -4; Mtb UGM inh: -1; Mtb FBA inh: -1; Rv3671c inh: 6; GDH-TPI inh: 3; SSB-PriA inh: 13

What do the screens show for `Cc1c(C(=O)O)cccc1-c1ccc(C=Nn2cnnc2)o1`?
SSB-PriA inh: -9

Results for CCn1cc(C(=O)NCc2nc(-c3cccn3C)no2)c(=O)c2ccc(C)nc21 ?
SSB-PriA inh: -11

Results for Cc1ccccc1OCCn1cc(C(=S)N2CCCC2)c2ccccc21 ?
Mtb betalactam: -10; Mtb UGM inh: 11*; Mtb FBA inh: -3; Rv3671c inh: -8; GDH-TPI inh: 0; SSB-PriA inh: 25

How did CC(=O)NCC(C)(O)c1ccccc1 (stereo not given) do in these assays?
SSB-PriA inh: -13

How did CCOc1ccc(S(=O)(=O)NCc2ccc(C(=O)c3cccs3)s2)cc1F do in these assays?
SSB-PriA inh: -10

What do the screens show for `Nc1ccc(N(CCO)CCO)cc1`?
Mtb betalactam: 8; Mtb UGM inh: 3; Mtb FBA inh: -2; Rv3671c inh: -73; GDH-TPI inh: 3; SSB-PriA inh: 11
